Screening data: PubChem BioAssay, several laboratories
HSF1 activator – increases HSF-1 driven luciferase reporter signal | NIH3T3-HGL HSF-1 luciferase reporter, MG132, 8 h; 100% = twice DMSO control signal | activation, % at 9 µM | actives 1.7% (n = 300,000) | AID 504408;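 active = mean replicate activation of at least 50% with a set share of replicates each reaching 50%; inconclusive = only one of those two conditions met; inactive = mean below 50% and too few replicates reaching it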
HSF1 inhib – HSF1 inhibition. activity change, negative = inhibition, % at 7.5 µM (by protocol). actives 0.77% (n = 300,000). NIH3T3-HGL HSE-luciferase, MG132-induced, luminescence 8 h; stronger effect = lower value;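 active = more than half of replicate wells show activity change below -50%, luminescence cut by over half; inconclusive = some wells, but at most half, below -50%; inactive = no replicate well below -50%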;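 also: luciferase reports HSF-1 transcriptional activity via heat shock element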
DAX1 inh – inhibits human nuclear receptor DAX1 | AID 504766 | inhibition, % at 6.75 µM | actives 0.99% (n = 340,000) | P51843 | HEK293 Gal4-DAX1 luciferase reporter, luminescence;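 active = inhibition above the mean over all tested compounds plus 3 SD, cut at about 4.2% in these data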;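 also: inhibition shows as a rise in luminescence from relieved DAX1 repression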
Target sequence (P51843 207-470 limits assumed): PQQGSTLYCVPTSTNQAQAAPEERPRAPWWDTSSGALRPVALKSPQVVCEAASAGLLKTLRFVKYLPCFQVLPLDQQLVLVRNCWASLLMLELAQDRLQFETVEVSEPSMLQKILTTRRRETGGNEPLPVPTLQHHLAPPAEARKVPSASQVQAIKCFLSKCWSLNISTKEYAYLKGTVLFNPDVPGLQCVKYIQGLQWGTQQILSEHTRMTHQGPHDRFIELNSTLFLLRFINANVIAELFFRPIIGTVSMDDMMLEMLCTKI
AHR act – activators of human aryl hydrocarbon receptor; P35869; AHR-responsive luciferase reporter cells, luminescence; activation, % at 5 µM; actives 2.5% (n = 320,000); AID 2796; in the data active = activation above about 47%
FXN GAA850 act – activators of GAA850 frataxin (FXN) promoter | actives 0.56% (n = 360,000) | AID 540364 | activation, % at 6 µM | HEK293 lucGAA850 FXN promoter luciferase reporter, 24 h; percent of 10 µM SAHA response;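 active = activation above the average of all compounds screened plus 3 SD, cutoff fixed separately per campaign, cut at about 7.5% in these data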
HSP90 refold inh – inhibitors of HSP90 luciferase refolding in rabbit reticulocyte lysate; luciferase refolding luminescence, 3 h; inhibition, % at 5.6 µM; actives 0.91% (n = 290,000); AID 1789;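 active = inhibition above the screen-wide mean plus 3 SD, computed separately per campaign, cut at about 16% in these data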;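 also: inhibitors lower the luminescence because luciferase stays unfolded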
Each line names hits and unclear results; the compound was inactive in the other large screens; ! = a repeat was not active. Most compounds without a hit are left out; they make up all but 5.9% or so of the library.

Fc1ccc(-c2csc(NC3=NCCC3)n2)cc1	AHR act 54.6
O=C(CN1CCCC1c1cccs1)Nc1cccc(S(=O)(=O)N2CCCC2)c1 (stereo not given)	none (no result: HSF1 activator, HSF1 inhib, HSP90 refold inh)
O=C(OCc1ccccc1)N1CCC2CC1c1ccc(Cl)cc12 (stereo not given)	none (no result: HSF1 activator, HSF1 inhib, AHR act, HSP90 refold inh)
COc1ccc(-c2nc(CS(=O)CC(=O)NCc3cccnc3)c(C)o2)cc1 (stereo not given)	none
CC(=O)OCCNc1cc(Sc2nc3ccccc3[nH]2)c2nonc2c1[N+](=O)[O-]	none
O=C(/C=C/c1ccccc1)NC(=S)Nc1ccccc1O	HSF1 activator 59.5
O=C(NC1=NCCS1)c1ccc(Cl)c(S(=O)(=O)N2CCOCC2)c1	none
Cc1cc(/C=C2/SC(=S)N(c3cccc(C(F)(F)F)c3)C2=O)c(C)n1-c1cccnc1	none
NS(=O)(=O)c1ccc(NC(=O)CN2C(=O)C3C4C=CC(C4)C3C2=O)cc1 (stereo not given)	DAX1 inh 5.5
O=C(Nc1nc(-c2cc(F)ccc2F)cs1)c1ccccn1	none
Cn1c(=O)oc2cc(S(=O)(=O)N3CCCC(C(=O)NCCN4CCOCC4)C3)ccc21 (stereo not given)	HSP90 refold inh 30 (no result: HSF1 activator, HSF1 inhib)
CCCCn1c(=O)[nH]c2nc3cc(N)ccc3nc2c1=O	none (no result: HSF1 activator, HSF1 inhib)
Cc1ccc(NC(=O)CN(C)C(=O)c2cc3c(s2)CCCCC3)cc1	none (no result: HSF1 activator, HSF1 inhib, HSP90 refold inh)
CC1CC(C)CN(C(=O)c2cc3ccccc3o2)C1 (stereo not given)	AHR act 58 (no result: HSP90 refold inh)
O=C1c2ccccc2C(=O)C1c1ccnc2ccccc12	AHR act 62
Cc1cccc2sc(NC(=O)C3CCCO3)nc12 (stereo not given)	HSF1 activator 63
CCC(=O)c1cn(CC(=O)Nc2cccc(OC)c2)c2ccccc12	none
CC(OC(=O)c1ccc(Cl)nc1)C(=O)NC1(C#N)CCCCC1 (stereo not given)	DAX1 inh 4.5 (no result: HSP90 refold inh)
CN1C(=O)C(O)(CC(=O)c2ccccc2O)c2cc(Br)ccc21 (stereo not given)	DAX1 inh 4.4
Cc1ccc(C(=O)N/C(=C\c2ccc(-c3cccc([N+](=O)[O-])c3)o2)C(=O)NC(C)(C)C)cc1	AHR act 56
CS(=O)(=O)c1ccc(-c2csc(-c3cccnc3)n2)cc1	none
COCCNC(=O)C[C@@H]1C[C@H]2c3cc(NC(=O)Nc4ccc(F)cc4)ccc3O[C@H]2[C@H](CO)O1	none (no result: HSF1 activator, HSF1 inhib, AHR act, HSP90 refold inh)
Cc1ccc(C(=O)N2CCCCC2)cc1NC1=C(Cl)C(=O)N(Cc2ccccc2)C1=O	none (no result: HSF1 activator, HSF1 inhib, HSP90 refold inh)
O=C(CN1C(=O)/C(=C/c2c(F)cccc2Cl)Oc2ccccc21)NCc1ccco1	none (no result: DAX1 inh, FXN GAA850 act)
Cc1cc(C)nc(-n2nc(C)c(C3(O)C(=O)Nc4ccccc43)c2N)n1 (stereo not given)	AHR act 56
Cn1c(=O)c(=O)n(C)c2cc(S(=O)(=O)Nc3ccc4c(c3)OCCO4)ccc21	HSF1 inhib -60
Cn1c(=O)n(CC(=O)O)c(=O)c2c1nc1n2CCS1	DAX1 inh 6.4!
COc1ccc(C(=O)COC(=O)C2COc3ccccc3O2)cc1F (stereo not given)	none (no result: HSF1 activator, HSF1 inhib, HSP90 refold inh)
CCCNC(=O)Cn1c2ccccc2c2nc(=O)cc(C)n21	none
Nc1nn(-c2ccccc2)c(N)c1N=Nc1ccccc1F	HSF1 activator 59, AHR act 64
CSc1ccccc1-c1ccc2nccn2c1	none (no result: HSF1 activator, HSF1 inhib, DAX1 inh, AHR act, HSP90 refold inh)
CCCn1c(=N)c(C(=O)NC2CCCC2)cc2c(=O)n3cccc(C)c3nc21	AHR act 57
CCOC(=O)c1c(C)[nH]c(C(=O)OCC(=O)Nc2cc(Cl)ccc2OC)c1C	HSF1 activator 53
CC(=O)OCCCNc1cc(Sc2nc3ccccc3s2)c2nonc2c1[N+](=O)[O-]	HSF1 inhib -79
CN=c1scc(-c2ccccc2F)n1/N=C(\C)c1cccnc1	HSF1 activator 77.9, AHR act 77.8
Cc1ccc2nc(C3CCCCC3)[nH]c2c1	DAX1 inh 4.7
C=CCn1c(=N)n(CC(=O)OC)c2ccccc21	none
CC(=O)OCCCNc1cc(Sc2ccc(C)cc2)c2nonc2c1[N+](=O)[O-]	HSF1 inhib -80
COc1ccc(-c2ccc(/C=C3/C(=N)N4C=CSC4=NC3=O)o2)c([N+](=O)[O-])c1	AHR act 49
Fc1ccc(Nc2nc(NCc3cccs3)nc3ccsc23)cc1	none (no result: HSF1 activator, HSF1 inhib, DAX1 inh, AHR act, HSP90 refold inh)
O=C(N1CCOCC1)C12CC3CC(C1)CC(C(=O)N1CCOCC1)(C3)C2	none
COCc1cc(=O)oc2cc(NC(=O)c3ccc(C(C)(C)C)cc3)ccc12	HSF1 activator 57
O=C(Nc1ccc(F)cc1F)c1noc2c1CCC2	none
